Reference: PubChem BioAssay AID720549 (National Center for Advancing Translational Sciences (NCATS), 2013)
Inconclusive results are not listed. Where a call stands in place of a potency, no number is given. The source made the active and inactive calls. Calls come from the whole dose curve; as a rule, active = well fitted inhibition curve with a large enough effect; inconclusive = small, poorly fitted or top-dose-only effect; inactive = flat fitted curve, though single readings scatter.

biological target: RecQ-like DNA helicase BLM (Homo sapiens) (UniProt P54132); experiment: qHTS for Inhibitors of Bloom's syndrome helicase (BLM): Helicase ATPase Orthogonal Confirmatory Assay for SAR; settings: purified BLM helicase ATPase activity assay; series mostly up to 57.1 µM
Sequence (P54132 whole entry, looked up): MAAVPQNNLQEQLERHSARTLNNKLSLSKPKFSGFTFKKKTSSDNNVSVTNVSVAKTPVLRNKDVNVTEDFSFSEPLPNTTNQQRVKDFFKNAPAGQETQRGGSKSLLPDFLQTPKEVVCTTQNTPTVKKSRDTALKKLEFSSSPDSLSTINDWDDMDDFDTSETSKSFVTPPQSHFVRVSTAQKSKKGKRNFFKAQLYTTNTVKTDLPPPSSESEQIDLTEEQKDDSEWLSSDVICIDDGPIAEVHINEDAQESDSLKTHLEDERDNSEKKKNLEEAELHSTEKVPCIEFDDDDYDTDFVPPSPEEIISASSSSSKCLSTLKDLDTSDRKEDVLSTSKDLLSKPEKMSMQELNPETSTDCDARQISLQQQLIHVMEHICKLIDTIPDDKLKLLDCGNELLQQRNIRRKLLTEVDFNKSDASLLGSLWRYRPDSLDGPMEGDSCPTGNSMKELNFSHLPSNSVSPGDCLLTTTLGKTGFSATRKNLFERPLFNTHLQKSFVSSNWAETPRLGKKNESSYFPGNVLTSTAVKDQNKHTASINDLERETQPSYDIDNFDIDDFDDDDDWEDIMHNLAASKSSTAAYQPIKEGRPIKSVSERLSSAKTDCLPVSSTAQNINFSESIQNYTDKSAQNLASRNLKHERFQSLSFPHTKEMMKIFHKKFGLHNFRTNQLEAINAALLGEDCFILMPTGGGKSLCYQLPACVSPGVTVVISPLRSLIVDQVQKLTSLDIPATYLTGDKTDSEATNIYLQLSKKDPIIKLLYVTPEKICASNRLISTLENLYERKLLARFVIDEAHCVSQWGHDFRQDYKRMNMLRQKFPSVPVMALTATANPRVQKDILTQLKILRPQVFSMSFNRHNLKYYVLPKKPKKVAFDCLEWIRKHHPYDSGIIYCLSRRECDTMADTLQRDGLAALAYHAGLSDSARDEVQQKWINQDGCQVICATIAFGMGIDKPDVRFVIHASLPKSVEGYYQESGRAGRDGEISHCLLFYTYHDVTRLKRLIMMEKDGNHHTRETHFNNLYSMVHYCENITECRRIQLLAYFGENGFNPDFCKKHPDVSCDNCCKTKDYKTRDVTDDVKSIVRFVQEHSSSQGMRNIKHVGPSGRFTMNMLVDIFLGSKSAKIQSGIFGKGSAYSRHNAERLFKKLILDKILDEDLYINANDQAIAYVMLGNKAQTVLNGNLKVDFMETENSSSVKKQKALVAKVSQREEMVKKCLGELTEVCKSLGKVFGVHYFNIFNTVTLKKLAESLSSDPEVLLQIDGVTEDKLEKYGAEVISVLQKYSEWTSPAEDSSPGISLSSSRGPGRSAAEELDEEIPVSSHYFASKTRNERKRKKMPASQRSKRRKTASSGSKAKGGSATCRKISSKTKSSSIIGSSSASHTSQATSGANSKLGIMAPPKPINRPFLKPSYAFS
In short: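 Purified BLM (2 nM) in Tris-HCl pH 8.0 with MgCl2, DTT, Tween-20, preincubated 15 min with compound. Reaction with 200 nM ssDNA and 100 uM ATP ran 15 min; ADP-Glo luminescence, four-parameter Hill fit.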

Structure (SMILES) | Potency
N#Cc1cccc(NC(=O)Nc2nnc(-c3ccncc3)s2)c1 | 2290 nM (active)
O=C(Nc1nnc(-c2ccncc2)s1)Nc1ccc(Cl)c2ccccc12 | inactive
Cc1cc(C)c(-c2nnc(NC(=O)Nc3ccc4ccccc4c3)s2)c(C)c1 | inactive
O=C(Nc1ccc2ccccc2c1)Nc1nnc(-c2ccccc2Cl)s1 | inactive
O=C(Nc1ccc(N2CCOCC2)c(C(F)(F)F)c1)Nc1nnc(-c2ccncc2)s1 | inactive
O=C(Nc1ccc(Cl)c([N+](=O)[O-])c1)Nc1nnc(-c2ccncc2)s1 | 1820 nM (active)
O=C(NCc1ccc(Cl)c(Cl)c1)Nc1nnc(-c2ccncc2)s1 | inactive
O=C(Nc1ccc(F)c(C(F)(F)F)c1)Nc1cccc(-c2ccncc2)n1 | inactive
O=C(Nc1ccc(Cl)c(C(F)(F)F)c1)Nc1nnc(-c2ccncc2)s1 | inactive
O=C(Nc1ccc(Cl)c([N+](=O)[O-])c1)Nc1nnc(C2CCCCC2)s1 | inactive
O=C(Nc1ccc2ccccc2c1)Nc1nnc(-c2ccccc2F)s1 | inactive
O=C(NCc1ccccc1)Nc1nnc(-c2ccncc2)s1 | inactive
O=C(Nc1ccc(F)c(C(F)(F)F)c1)Nc1nc(-c2ccncc2)cs1 | inactive
O=c1c(Nc2ccc(F)c(C(F)(F)F)c2)c(Nc2nnc(-c3ccncc3)s2)c1=O | inactive
